Screens deposited in PubChem BioAssay by National Center for Advancing Translational Sciences (NCATS).
Six1-Eya2 blk = Six1/Eya2 interaction inhibition; AlphaScreen GST-Six1/His-Eya2 binding, biochemical; stronger effect = lower value; 0.56% of 360,000 active; activity change, % (no concentration beside the values); AID 651725
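GST-Six1 + His-Eya2 (5X stock: 250/500 nM); Tris pH 8.0, 300 mM NaCl, 0.05% BSA, 0.02% Tween 20; GSH donor/Ni acceptor beads; 1 h 37 °C dark; AlphaScreen readout.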
CtBP-E1A inh = CtBP/E1A binding inhibition | AlphaScreen GST-E1A/His-CtBP binding, 1536-well; stronger effect = lower value | activity change, % (test concentration not listed) | 0.49% of 340,000 active
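Homogeneous bead-based format: GST-tagged E1A captured on glutathione donor beads, His-tagged CtBP on nickel acceptor beads; compounds precede bead addition by 2 h at 37 °C.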
PKM2 act = PKM2 (human) enzyme activation; Potency, µM (doses to about 57.5 µM), for the others: top-dose activation, actives largely listed as activators; AID 1631; 0.34% of 260,000 active; purified PKM2, Kinase-Glo ATP luminescence, activation; response scale: 0% is enzyme alone, no compound; active = well fitted activation curve with a large enough effect; inconclusive = small, poorly fitted or top-dose-only effect; inactive = no such curve, though single readings can be large or run the other way; also: potency is read from the fitted curve at half-maximal effect; nearly all actives have a fitted effect of over 55% in size
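ATP formation by purified human PK-M2, quantified via coupled luciferase luminescence after 1 h at room temperature with 0.1 mM ADP and 0.5 mM PEP final.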
MBNL1-CUG inh = inhibitors of human MBNL1 binding to CUG repeat RNA | Potency, µM (titrated, usually from 57.5 µM), for inactives: at the top dose activity change, negative = inhibition, usual class: inhibitors | TR-FRET MBNL1-His/biotin-(CUG)12 binding, 665/545 ratio | 0.036% of 280,000 active; active = well fitted inhibition curve with a large enough effect in the signal ratio, with a control signal flat, not every such curve was filed as active; inconclusive = small, poorly fitted or top-dose-only effect, or effect the other way, or a change in a side signal; inactive = no such curve, though single readings can be large or run the other way; the % refers to the signal ratio; also: potency is read from the fitted curve at half-maximal effect
Target sequence (Q9NR56 whole entry, looked up): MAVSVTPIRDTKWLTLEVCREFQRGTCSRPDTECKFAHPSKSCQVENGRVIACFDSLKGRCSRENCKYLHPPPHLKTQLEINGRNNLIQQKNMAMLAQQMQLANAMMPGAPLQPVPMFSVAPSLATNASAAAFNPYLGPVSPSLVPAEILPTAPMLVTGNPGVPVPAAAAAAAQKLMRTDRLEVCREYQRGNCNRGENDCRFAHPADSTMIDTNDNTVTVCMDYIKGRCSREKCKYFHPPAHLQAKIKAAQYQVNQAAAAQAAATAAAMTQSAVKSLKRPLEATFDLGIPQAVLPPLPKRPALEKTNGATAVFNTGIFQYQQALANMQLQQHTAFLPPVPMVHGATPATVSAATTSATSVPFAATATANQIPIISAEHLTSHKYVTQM
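Compounds (final 92 nM to 58 uM) are added to His-tagged MBNL1 and biotin-(CUG)12, then terbium anti-His antibody and streptavidin-XL665 (5 nM final). After 60 min at room temperature, the 665/545 nm ratio is read.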
An asterisk follows results filed as active; ? = inconclusive; nt = not tested or not shown; ! = not confirmed by another sample; [ ] = remark or other dose. The list is not random: actives were taken first. Their share in the collection is about 0.93%. Rule as the data show it, unless noted: active = activity change below about -65%; inconclusive = mostly about -30% to -63%; inactive = weaker than that. % is scaled to controls: 0 for no effect and ±100 for the full control effect.

SMILES | Six1-Eya2 blk | CtBP-E1A inh | PKM2 act | MBNL1-CUG inh
COc1c(O)c(=O)n2c3ccccc3c3ccnc1c32 | -77* | -82* | nt | nt
O=C(NCC(c1ccco1)N1CCN(c2ccccc2)CC1)C1CCCCC1 (configuration not stated) | 1 | 0 | nt | nt
O=C(N/N=C/c1cc2c(cc1Br)OCO2)c1cccnc1 | -3 | -10 | -12% | ?
CCOC(=O)CCCNC(=O)N1CCc2nc(-c3ccc(OC)cc3C)c3c(c2C1)CO[C@@H](c1ccccc1)C3 | nt | nt | -8%[11.5 µM] | nt
CCNc1ccc2noc3c2c1C(=O)c1ccccc1-3 | -74* | -72* | -9% | ?
CC(Oc1ccc(Br)cc1)C(=O)Nc1nc(-c2ccccn2)cs1 (configuration not stated) | -73* | ? | -22% | 4%
O=C(C[C@@H]1C[C@H]2c3cc(NC(=O)c4cccnc4)ccc3O[C@H]2[C@H](CO)O1)NCc1ccc(Oc2ccccc2)cc1 | -4 | -4 | nt | nt
N#Cc1ccc2c(c1)C[C@]1(CCCCN3C(=O)c4ccccc4C3=O)Oc3c(c(=O)oc4ccc(F)cc34)C2O1 | nt | nt | 0%[11.5 µM] | 5%[11.5 µM]
O=[N+]([O-])c1ccc(NN=Cc2cccc3ccccc23)cc1 | 1 | 4 | nt | nt
Cc1nc(N2CCOCC2)c2nc(-c3ccccc3)n(CCN(C)C)c2n1 | nt | nt | -3% | nt
Oc1cccc(/C=N/NC(=S)Nc2cccnc2)c1O | -91* | -95* | -16% | nt
COc1ccc(C(O)c2nc(-c3ccc(OC)c(OC)c3)cs2)cc1 (configuration not stated) | 0 | -1 | nt | nt
Cc1cccc(-n2cnc(C(=O)NNC(=S)Nc3ccc(Cl)cc3)c2)n1 | -90* | -88* | 0% | nt
COc1ccc2cc(CN(C)C(=O)CN3C(=O)NC4(CCCC4)C3=O)ccc2c1 | -3 | -3 | nt | nt
O=C(c1ccc(Cn2cc(Cl)cn2)cc1)N1CCN(c2ccccc2)CC1 | -6 | 0 | 16µM* | -8%
Cc1cc(N2CCN(C)CC2)nc2ccc(NC(=S)NCCCN3CCc4ccccc4C3)cc12 | -7 | -12 | -2% | ?
CN(c1ccc(C(=O)NCc2ccc3c(c2)OCO3)cc1)S(=O)(=O)c1ccccc1 | -1 | -6 | 16µM* | 16%
O=[N+]([O-])c1ccc(/C=N/Nc2nc(NCc3ccccc3)nc(N3CCOCC3)n2)cc1 | 1 | nt | nt | -3%
O=C(c1ccc(CN2CCOCC2)cc1)N1CCN(c2cccc(Cl)c2)CC1 | 3 | 2 | -2% | -2%
O=C(N/N=C/c1cccc([N+](=O)[O-])c1)c1cccc2cc[nH]c12 | 1 | 4 | -4% | 7%
O=C(CSc1ncn[nH]1)Nc1ccc([N+](=O)[O-])cc1Br | -1 | 0 | 7.1µM* | nt
CCOC(=O)c1c(-c2ccco2)csc1NC(=O)COC(=O)c1cnccn1 | -9 | -21 | nt | nt
COc1cc(/C=C2\SC(=Nc3ccc(O)cc3)NC2=O)cc(OC)c1O | ? | -65* | 0% | 9%
C=CCn1c(CNc2ccc(C)cc2)nnc1SCC(=O)N/N=C/c1ccc(O)cc1O | -86* | -82* | -1% | 12%
COc1cccc(CNC(=O)N2CCN(S(=O)(=O)c3ccc(C)cc3)CC2)c1 | 7 | 0 | 11µM* | -3%
SMILES | Six1-Eya2 blk | CtBP-E1A inh | PKM2 act | MBNL1-CUG inh
COC(=O)/C(=C1/Oc2cc(C)oc(=O)c2S1)C(F)(F)F | ? | -83* | 0% | 13%
O=C(N/N=C/c1ccccc1O)c1ccncc1 | -92* | -92* | nt | nt
COc1cccc(NC(=O)c2nc(S(C)(=O)=O)ncc2Cl)c1 | 24 | -90* | 12% | 12%
COc1cc(-c2cc(NC=O)c3ncc(-c4ccc(C(C)=O)cc4)n3c2)ccc1O | 1 | -25 | nt | nt
Nc1c2c(=O)[nH]c(O)cc2nn1-c1ccccc1 | 7 | -66* | nt | nt
COC(=O)Cn1c(C(=O)N2CCCC2)cc2c1C[C@H]1CN(C(=O)c3ccccc3)[C@@](Cc3ccccc3)(C(=O)OC)[C@@H]21 | nt | nt | 1% | nt
CC(=O)C[C@@H]1SC[C@H](c2ccccc2)N1S(=O)(=O)c1ccc(C)cc1 | 7 | 0 | nt | nt
CCOc1ccc2c(c1)sc1nc(C(=O)OC)cc(=O)n12 | -1 | 0 | nt | nt
COCc1cc(C)nc(OCC(=O)N/N=C/c2ccccc2O)c1C#N | -91* | -84* | 1% | 5%
COC(=O)C1CCN(C2=C(NS(=O)(=O)c3ccc(Cl)cc3)C(=O)c3ccccc3C2=O)CC1 | -67* | -79* | -10% | ?
CN(C)c1ccc(/C=N/N(CCC(=O)NC(C)(C)C)C2=NS(=O)(=O)c3ccccc32)cc1 | 19 | 1 | nt | -9%
CSCCOC(=O)c1[nH]c2c(c1C)C(=O)CC(c1ccco1)C2 (configuration not stated) | -21 | -3 | 22µM* | -1%
O=C(c1ccc(S(=O)(=O)Cc2cc(F)ccc2F)c([N+](=O)[O-])c1)N1CCOCC1 | -4 | 2 | nt | nt
O=C(/C=C/[C@H]1O[C@@H](n2ccc(=O)[nH]c2=O)[C@H](O)[C@@H]1O)NCc1ccco1 | 2 | 7 | nt | nt
CN1CCN(C(c2ccc(Cl)cc2)c2cc(Cl)c3cccnc3c2O)CC1 (configuration not stated) | ? | -80* | -4% | 6%
CCC(C)NC(=O)CSc1nc2n[nH]c(C)c2c(=N)n1-c1ccc(OC)cc1 (configuration not stated) | -74* | -85* | -12% | ?
Cc1ncc(CO)c(/C=N/Nc2ccc(C(F)(F)F)cn2)c1O | -75* | -96* | -9% | 19%
Cc1cccc(C)c1NC(=O)COC(=O)c1cccc2c1C(=O)c1ccccc1C2=O | 2 | -1 | -1% | ?
Cc1ccc(Cl)cc1NC1=C/C(=N\S(=O)(=O)c2cccs2)c2ccccc2C1=O | -74*! | -78* | -8% | ?
O=C(N/N=C/c1cc([N+](=O)[O-])ccc1O)c1ccc2c(c1)OCCO2 | -81* | 0 | 2% | nt
c1ccc(-c2nnc(-c3ccccn3)s2)nc1 | -8 | 0 | -28% | 5%
CCOC(=O)c1cc2c(ccn2C)n1CC(=O)N1CCN(c2cccc(C(F)(F)F)c2)CC1 | -25 | -26 | 32µM* | 1%
Cc1ccc(C(=O)NC(=S)c2c(C)cc3ccccn23)cc1 | -76* | -22 | nt | nt
NC(Cc1ccc(F)cc1)c1csc(Nc2ccc(C(=O)NCCCO)cn2)n1 (configuration not stated) | -68* | -72* | nt | nt
CCN(CC)c1ccc(Nc2cc3n(c(=O)n2)CCc2cc(OC)c(OC)cc2-3)cc1 | ? | -84* | nt | ?
CCN1C(=O)c2cccc3c(S(=O)(=O)Nc4nc(C)cs4)ccc1c23 | -17 | -10 | 4µM* | ?
COc1ccc(C2=NN(C3=NN=C(N)Cc4ncnn43)C(O)(C(F)(F)F)C2)cc1 (configuration not stated) | -68* | -86* | 1% | ?
Cc1ccc(NC2=C(N3CCOCC3)C(=O)c3ccccc3C2=O)cc1 | -89* | -92* | 7% | ?
CC(=O)c1ccc(-c2ccc(C(=O)Nc3nc(-c4ccccn4)cs3)o2)cc1 | -69* | -79* | nt | nt
COc1ccccc1N=Cc1c(C)[nH]n(-c2ccc(C)cc2C)c1=O | -22 | 2 | 9% | 4%
